The values below come from the supplement of paper PMC12632987.

In all, about 2,300 sequences were measured (“median log2 fold change of GCK-ALFA target abundance (FLAG IP / Myc IP barcode read proportion)”: median about 0.095, lowest 2% from about -0.47 on). This is one part of a sample in which the lowest values are shown more often than they occur.

To fix the notation:
B1: LC3A_132_312 (protein)
chain: MEEKYAEIKARLDALLDEAAANIKDKAKVQALLKEIKALLEEAEKELTPEQVAELYDYVADRLDALSQQALAAGQEDVALDLDAASIEAASRSLEAEKKI
B2: LC3A_free_8_2551 (protein)
chain: NSQEFAEKVSEIIDEAEEKVKKILTENGVDREKRLLLELLFGEIIIEVISLRDKSKEEIAKAAKEGLEEVKEEAESLDEETKAKVNAVIDEAEAKIEALL
B3: LC3A_28_1011 (protein)
chain: MSLIEKTKEEAKKAIEEAKKGEDAFLEVEITEEATEEEVKEVLEIIEETAEEISKIENVKLYIVVDFDGDQEKLDLITDGLEEIEEKYPNVSSIIAYDEK
B4: LC3A_28_1012 (protein)
chain: MSLIEATKKEAKAAIEEAKKGEDAFLEVTITEEATEEEVKEVLKIIEETAEEISKIPNVKLYVVIDFDGSQEKLDIITDRMEEIEKKYPNVSVVIAYDEK
B5: LC3A_28_1147 (protein)
chain: SAEVEAAKKQIDEDAEKDKNEEEVYLNVTITSSMTKEEVEEIMDHVEEVVEKLKDKKKIYVVVTFTEPVSQEVLDTALEKGDEIEKKFPKVDVIVALPEY
B6: LC3A_28_1154 (protein)
chain: SANVEAAKKQIDEDAEKDKDEEEVYLNVTITSEDTVEEAKEIMEHVEEVVEKLKDKKKIYVVITFEEPVSQEVLDTVLEKAEEIEKKFPNVSVIIALPED
B7: LC3A_28_1155 (protein)
chain: SAEVEEAKKLIDEDAERDKDEEEVYLEVKITSSVTVEEAREIMDHVEEVVEKLKDKKKIYVVVTFEEPVSQEVLDEVLRRAEEIEEKFPNVDVIIALPED
B8: LC3A_free_8_2523 (protein)
chain: ASQAFADAAVKILDELEEKLVKLLKEKGASRLDILEAELLVGSIIAEVISLVDESIEAILKSIKEGLEELVEELEEHKEEVTKLANEALKKIEEKAKELK
B9: LC3A_3_1539 (protein)
chain: LEEEIEAALALLREAGASEETLAAFREAAEALLERGYEEALRELIRETRELIDAPSELLLAFFEEVLALVRTSDLSEEELIAEIRRIARTTRNEAEIEEL
B10: LC3A_62_2043 (protein)
chain: MYLATVDVDILAKDEEAAEKIYEEIKKKLEELKKKDPNIKYEVKLDKENKYVSVTVTYEAETLEEAEKKAQEIEDELDEILEKNEDLIKAALISREITKL
B11: LC3A_28_882 (protein)
chain: SKALESAEKALEEVKKAVEAGDKEPLVLEVEAPSDEENTEKFLKLLEELAKEASKLPGVTIIVNIDSSVSQELRDKIIDKAEELEKKYPNVTIIIALPED
B12: LC3A_147_504 (protein)
chain: VKLEVYIDIITKNATEEVKEFVKEIEKELKEKGFEVKVKIKIEKLDEDTDYIEIEIEIKAETEEKAKEAANYIIDKFEEFEEKNKDKILGSLISVEIEKE
B13: LC3A_132_266 (protein)
chain: SEELFEKALEELKEILDKIVEALKAGEDPSPLINELYEKAKEYAKKLSLEETEKLVEETIEYAEKLFKERLDPNDEEAIRTLDIIEMLLEGVLIEKELES
B14: LC3A_132_267 (protein)
chain: SEELFEEALEELKEILDKIVDLLKAGKDPSPAITELYNTALEYSEKLSLEETEELVEKTIEYAEKLFAERLDPNDVEARRTLDIIEMLLEGVLIEKELRS
B15: LC3A_132_308 (protein)
chain: GEELAKKLIEIAKEALRLVKEDDSKEEEVLELLREAKELMEKLAKEASPELAAKTFEEVEEILIEISRLAAKKGWDEVSDEAFALAAEAAQLKSDAKKKL
B16: LC3A_free_46_2355 (protein)
chain: VKAEILIDLLHEDEEVLKKAVEEIKKAAKEIAKKYGLKVEIKEEISKLPDGSYYAEIEITLTGETKEKLEKAVTELINKIDEIAKKYNVAAIISYEIIEE
B17: LC3A_free_46_2426 (protein)
chain: VDIDVDLLLEGDDEEKLKAAVEEIKEAFKKIAEEYNAELEIEVEFSTDPDGNHFAHINIKITSDDLETQQKIANESIDSIDKIAEKYGVSYIISVDIEKK
B18: LC3A_17_555 (protein)
chain: MEELKKELEELLKELEKLVKELEKYDPEAAKKLKEKLKEAKKALEKGDLKKALKILKEVAEEAAEVFDSLEHIDPELMSILSMEAEGLLIEALSLEEKLE
B19: LC3A_17_554 (protein)
chain: SEELKEEIKRLLEELEALVEELEKYDPEAAKELRKKLEEAKKALEEGDLEEALKILKEVAEEAAERWDSLEHIDPERMSILSMEAEGLLIEALSLEEKLE

The target in the experiment is MAP1LC3A, Q9H492. The experiment in a line: median log2 fold change of GCK-ALFA target abundance (FLAG IP / Myc IP barcode read proportion) (log2 ratio); each designed protein is fused to an ALFA-tag nanobody in HEK293 cells to bring the named protein to FLAG-tagged glucokinase (GCK); Myc marks an untargeted standard; higher = target protein stabilised (more abundant). The following applies: target protein: 3xFLAG-MCP-GCK-ALFA reporter; HEK293 landing pad (RPLP). In a few lines:
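Binders fused to an ALFA nanobody were recombined as a library into HEK293 landing-pad cells, which were induced with 2 μg mL^−1 doxycycline and then transfected to express a FLAG-tagged target and a Myc-tagged standard. After 48 h, circular RNA barcodes recovered by anti-FLAG and anti-Myc immunoprecipitation of lysates were reverse transcribed, amplified and sequenced. Each binder's target abundance is the median log2 ratio of FLAG to Myc barcode read proportions, from barcodes present at ≥10^−7 in both replicates, binders carrying ≥3 barcodes per replicate, a 10^−6 pseudocount and pooled replicates.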
For B1, the “median log2 fold change” value was 0.361.

For B2, the “median log2 fold change” value was -0.172.

On to B3, for which the “median log2 fold change” value was -0.21.

For the molecule B4, the “median log2 fold change” value is -0.527.

For B5, the “median log2 fold change” value is -0.475.

B6: the “median log2 fold change” value was -0.142.

With B7, the “median log2 fold change” value is -0.446.

For the molecule B8, the “median log2 fold change” value is -0.0394.

B9: the “median log2 fold change” value came out at 0.318.

B10: the “median log2 fold change” value is 0.16.

Turning to B11, the “median log2 fold change” value is -0.094.

For the molecule B12, the “median log2 fold change” value was -0.32.

Regarding B13, the “median log2 fold change” value is 0.165.

Regarding B14, the “median log2 fold change” value is -0.528.

B15: the “median log2 fold change” value came out at 0.14.

For B16, the “median log2 fold change” value was -0.335.

Consider B17, for which the “median log2 fold change” value came to 0.0526.

Regarding B18, the “median log2 fold change” value is -0.476.

As to B19, the “median log2 fold change” value is 0.24.
